Assay [1] is described as follows: small molecules captured by biotinylated probe aFSTL3 – biochemical, small-molecule microarray, fluorescence 635/667, stem cell growth factor project, primary screen (AID 1064).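 Further: measures binding of the biotinylated anti-FSTL3 antibody to printed compounds.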 To be noted: higher = more signal.
Assay [2] is described as follows: binders from COS7 lysate, DM2A8 probe, primary screen, torsin A project, cell lysate, small-molecule microarray, fluorescence 635/667 (AID 1065). The following applies: higher = more signal, COS7 lysate expressing mutant human TOR1A.
Assay [3] can be described thus: small molecules captured by biotinylated probe aFGF2 – biochemical, small-molecule microarray, fluorescence 635/667, stem cell growth factor project, primary screen (AID 1067).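 Further: measures binding of biotinylated aFGF2 protein to printed compounds on slides; z-score merges feature fluorescence and signal-to-noise across triplicate slides.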 To be noted: higher = more signal.
The nature of assay [4]: small molecules captured by biotinylated probe aFGF10 – biochemical, small-molecule microarray, fluorescence 635/667, stem cell growth factor project, primary screen (AID 1071).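 Further: score merges 667 nm spot intensity and signal to noise from triplicate slides.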 The following applies: higher = more signal.
Assay [5] addresses Neurogenic locus notch homolog protein 2 (Homo sapiens) (UniProt Q04721). The assay is described as follows: small molecules binding Notch2 protein – biochemical, small-molecule microarray, 635 nm fluorescence, stem cell growth factors, primary screen (AID 1073). To be noted: higher = more signal.
The target of assay [6] is Pro-neuregulin-1, membrane-bound isoform (Homo sapiens) (UniProt Q02297). Briefly: small molecules binding neuregulin-1 protein – biochemical, small-molecule microarray, fluorescence 635/667, psychiatric disease protein project, primary screen (AID 1075).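 Further: score combines 667 nm spot fluorescence with signal to noise.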 To be noted: NRG1 binding, 635 nm fluorescence, higher = more signal.
The subject of assay [7] is Neuregulin-1 EGF-like domain. The assay is described as follows: small molecules binding NRG1 EGF domain – biochemical, small-molecule microarray, 635 nm fluorescence, primary screen (AID 1081).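 Further: binding of the protein to compounds printed on small-molecule microarray slides.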 To be noted: higher = more signal.
A short description of assay [8]: FRG1 expression reporter modulators in myotubes – cell-based, C2C12 myotubes, firefly/Renilla luciferase, luminescence, FRG1 inhibition for FSHD, primary screen (AID 1084). To be noted: FRG1 promoter luciferase, higher = more signal, called active from +8 up or from −8 down.
A short description of assay [9]: small molecules captured by biotinylated probe aFST – biochemical, small-molecule microarray, fluorescence 635/667, stem cell growth factor project, primary screen (AID 1086).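 Further: score merges 667 nm fluorescence with signal-to-noise of each printed compound spot.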 To be noted: higher = more signal.
Assay [10] in a line: binders of probe aHhip on microarray, primary screen, stem cell growth factor project, biochemical, small-molecule microarray, fluorescence 635/667 (AID 1087).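 Further: score merges spot fluorescence at 667nm with spot signal to noise ratio.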 To be noted: higher = more signal.
For assay [11], the system named is PRMT1 (protein arginine N-methyltransferase 1). Briefly: small molecules binding arginine methyltransferase PRMT1 – biochemical, small-molecule microarray, 635 nm fluorescence, primary screen (AID 1088).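 Further: binding of Prmt1 protein to compounds spotted on small-molecule microarray slides.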 The following applies: higher = more signal.
Assay [12] is described as follows: growth effects on S. cerevisiae YJM789 – YJM789 clinical isolate, OD600, 24 h, basal, primary screen (AID 1089).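 Further: growth of clinical yeast isolate S. cerevisiae YJM 789 seeded 1000 cells per well; test concentration not given here.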 To be noted: higher = more signal, called active from +8 up or from −8 down.
A short description of assay [13]: S. pombe growth modifiers, basal conditions – strain 972, OD600, 24 h, no modulator, primary screen (AID 1090).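 Further: basal condition with compound alone and no growth modifier present; test concentration not given here.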 To be noted: S. pombe 972 growth, higher = more signal, called active from +8 up or from −8 down.
Assay [14] in a line: budding yeast growth modifiers under rapamycin – strain BY4716, OD600, 96 h, primary screen (AID 1091). Further: test concentration not given here. The following applies: S. cerevisiae BY4716 + rapamycin, higher = more signal, called active from +8 up or from −8 down.
For assay [15], the target named is Torsin-1A-interacting protein 2 (Homo sapiens) (UniProt Q8NFQ8). The assay is described as follows: small molecules binding lysate-expressed LULL1 – cell lysate, human LULL1 lysate, 635/667 nm fluorescence, primary screen (AID 1092).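 Further: score merges per-feature 667 nm fluorescence with signal-to-noise.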 The following applies: small-molecule microarray, hLULL1 lysate binding, 635 nm fluorescence; higher = more signal.
Assay [16] can be described thus: optical density change of DRC41 E. coli – strain DRC41, OD650, 24 h, E. coli filamentation project, primary screen (AID 1093).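 Further: MC1000 strain lacking acrAB efflux and sulA so SOS filamentation is blocked; test concentration not given here.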 To be noted: E. coli DRC41 growth, higher = more signal, called active from +8 up or from −8 down.
Assay [17] in a line: probe aLefty2 binding to arrayed compounds – biochemical, biotinylated probe, 635/667 nm fluorescence, primary screen (AID 1094).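 Further: score merges spot fluorescence near 667 nm with spot signal-to-noise ratio.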 The following applies: small-molecule microarray, higher = more signal.
Assay [18] deals with Noggin (protein binding on small-molecule microarray). Briefly: small molecules binding Noggin protein – biochemical, 635/667 nm fluorescence, primary screen (AID 1095).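 Further: score merges 667 nm feature fluorescence with signal to noise over triplicate slides.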 The following applies: 635 nm fluorescence, higher = more signal.
The target in assay [19] is Neurogenic locus notch homolog protein 3 (Homo sapiens) (UniProt Q9UM47). The assay is described as follows: small molecules binding NOTCH3 protein – biochemical, 635/667 nm fluorescence, primary screen (AID 1096). To be noted: small-molecule microarray, 635 nm fluorescence, higher = more signal.
The nature of assay [20]: probe aEGFR binding to arrayed compounds – biochemical, biotinylated probe, 635/667 nm fluorescence, primary screen (AID 1097).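 Further: probe is a biotinylated anti-EGFR antibody binding compounds printed on slides; score combines fluorescence near 667 nm and signal to noise of each spot.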 To be noted: small-molecule microarray, higher = more signal.

Calls of active or inactive are those of the source.

Here are results for 5 compounds from PubChem BioAssay.

Chain of Neurogenic locus notch homolog protein 3 (Homo sapiens) (Q9UM47 whole entry, looked up): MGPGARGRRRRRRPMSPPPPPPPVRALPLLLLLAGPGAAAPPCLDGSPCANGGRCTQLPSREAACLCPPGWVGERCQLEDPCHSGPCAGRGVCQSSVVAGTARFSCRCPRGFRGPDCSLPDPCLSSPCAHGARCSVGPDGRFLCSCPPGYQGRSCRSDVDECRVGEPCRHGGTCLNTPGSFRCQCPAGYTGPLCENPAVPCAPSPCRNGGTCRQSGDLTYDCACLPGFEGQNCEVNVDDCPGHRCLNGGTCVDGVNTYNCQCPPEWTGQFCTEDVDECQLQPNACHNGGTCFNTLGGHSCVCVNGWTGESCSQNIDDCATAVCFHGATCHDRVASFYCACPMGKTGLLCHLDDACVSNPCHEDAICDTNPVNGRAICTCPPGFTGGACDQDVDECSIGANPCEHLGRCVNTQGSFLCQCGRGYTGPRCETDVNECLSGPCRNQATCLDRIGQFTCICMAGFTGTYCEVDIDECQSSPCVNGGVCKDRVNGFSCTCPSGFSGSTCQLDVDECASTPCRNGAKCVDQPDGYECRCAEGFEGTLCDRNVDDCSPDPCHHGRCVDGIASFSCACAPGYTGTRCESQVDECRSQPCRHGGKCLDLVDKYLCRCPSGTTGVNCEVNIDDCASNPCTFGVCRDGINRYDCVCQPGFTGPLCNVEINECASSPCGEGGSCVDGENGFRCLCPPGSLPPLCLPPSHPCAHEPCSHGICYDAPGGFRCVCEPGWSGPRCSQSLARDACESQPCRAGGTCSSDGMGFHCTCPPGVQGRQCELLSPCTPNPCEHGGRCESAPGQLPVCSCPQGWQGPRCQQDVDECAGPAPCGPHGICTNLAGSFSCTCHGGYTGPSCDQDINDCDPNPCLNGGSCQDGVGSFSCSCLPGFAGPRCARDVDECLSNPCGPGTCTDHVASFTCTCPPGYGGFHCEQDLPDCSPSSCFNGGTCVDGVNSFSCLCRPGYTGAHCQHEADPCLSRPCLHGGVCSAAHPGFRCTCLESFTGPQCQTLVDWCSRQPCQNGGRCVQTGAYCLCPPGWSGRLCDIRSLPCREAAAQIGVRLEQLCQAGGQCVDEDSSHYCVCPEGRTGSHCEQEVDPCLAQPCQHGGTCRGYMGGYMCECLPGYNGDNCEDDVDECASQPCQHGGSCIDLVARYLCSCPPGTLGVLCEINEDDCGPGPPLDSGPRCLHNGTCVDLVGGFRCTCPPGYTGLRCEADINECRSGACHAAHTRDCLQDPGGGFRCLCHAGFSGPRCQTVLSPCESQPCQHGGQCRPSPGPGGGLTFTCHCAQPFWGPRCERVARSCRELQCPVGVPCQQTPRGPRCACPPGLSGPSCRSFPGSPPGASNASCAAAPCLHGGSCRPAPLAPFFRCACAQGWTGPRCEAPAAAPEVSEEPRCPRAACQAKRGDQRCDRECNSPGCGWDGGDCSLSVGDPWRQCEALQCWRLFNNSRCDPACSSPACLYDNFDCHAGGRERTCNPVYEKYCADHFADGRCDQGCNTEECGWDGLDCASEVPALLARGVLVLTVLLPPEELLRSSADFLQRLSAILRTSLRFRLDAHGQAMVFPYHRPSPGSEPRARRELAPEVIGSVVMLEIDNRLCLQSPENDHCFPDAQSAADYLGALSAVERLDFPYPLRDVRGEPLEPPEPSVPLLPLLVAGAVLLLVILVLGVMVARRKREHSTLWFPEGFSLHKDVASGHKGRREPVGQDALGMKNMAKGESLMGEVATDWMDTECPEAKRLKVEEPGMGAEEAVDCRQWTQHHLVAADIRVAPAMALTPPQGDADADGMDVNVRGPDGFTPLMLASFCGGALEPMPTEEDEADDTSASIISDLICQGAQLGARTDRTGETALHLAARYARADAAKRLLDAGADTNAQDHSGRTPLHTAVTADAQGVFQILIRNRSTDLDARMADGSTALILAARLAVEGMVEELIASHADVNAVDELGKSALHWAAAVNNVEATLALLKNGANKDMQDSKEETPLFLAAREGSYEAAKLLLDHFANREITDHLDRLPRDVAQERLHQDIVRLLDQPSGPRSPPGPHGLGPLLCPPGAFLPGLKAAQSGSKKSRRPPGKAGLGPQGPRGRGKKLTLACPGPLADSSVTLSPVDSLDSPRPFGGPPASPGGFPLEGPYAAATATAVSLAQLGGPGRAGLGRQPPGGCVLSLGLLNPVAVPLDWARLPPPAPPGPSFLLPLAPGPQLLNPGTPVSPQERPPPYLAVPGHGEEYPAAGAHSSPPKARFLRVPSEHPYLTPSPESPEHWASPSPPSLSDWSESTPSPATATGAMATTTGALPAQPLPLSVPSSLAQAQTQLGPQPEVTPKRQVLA
Chain of Torsin-1A-interacting protein 2 (Homo sapiens) (Q8NFQ8 whole entry, looked up): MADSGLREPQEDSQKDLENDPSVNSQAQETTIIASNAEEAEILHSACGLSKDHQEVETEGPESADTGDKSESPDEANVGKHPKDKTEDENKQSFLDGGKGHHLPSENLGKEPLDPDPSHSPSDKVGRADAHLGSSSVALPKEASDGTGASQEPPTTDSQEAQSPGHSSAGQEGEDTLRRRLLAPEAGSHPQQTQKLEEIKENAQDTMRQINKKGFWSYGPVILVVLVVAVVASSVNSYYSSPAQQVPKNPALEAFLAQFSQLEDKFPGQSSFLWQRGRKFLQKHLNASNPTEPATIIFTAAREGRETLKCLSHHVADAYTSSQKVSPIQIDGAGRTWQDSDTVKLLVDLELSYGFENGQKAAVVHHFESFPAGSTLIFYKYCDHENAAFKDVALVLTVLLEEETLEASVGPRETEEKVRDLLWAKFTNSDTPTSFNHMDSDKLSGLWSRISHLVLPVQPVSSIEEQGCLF
Chain of Pro-neuregulin-1, membrane-bound isoform (Homo sapiens) (Q02297 whole entry, looked up, the tested form may be a part, canonical isoform): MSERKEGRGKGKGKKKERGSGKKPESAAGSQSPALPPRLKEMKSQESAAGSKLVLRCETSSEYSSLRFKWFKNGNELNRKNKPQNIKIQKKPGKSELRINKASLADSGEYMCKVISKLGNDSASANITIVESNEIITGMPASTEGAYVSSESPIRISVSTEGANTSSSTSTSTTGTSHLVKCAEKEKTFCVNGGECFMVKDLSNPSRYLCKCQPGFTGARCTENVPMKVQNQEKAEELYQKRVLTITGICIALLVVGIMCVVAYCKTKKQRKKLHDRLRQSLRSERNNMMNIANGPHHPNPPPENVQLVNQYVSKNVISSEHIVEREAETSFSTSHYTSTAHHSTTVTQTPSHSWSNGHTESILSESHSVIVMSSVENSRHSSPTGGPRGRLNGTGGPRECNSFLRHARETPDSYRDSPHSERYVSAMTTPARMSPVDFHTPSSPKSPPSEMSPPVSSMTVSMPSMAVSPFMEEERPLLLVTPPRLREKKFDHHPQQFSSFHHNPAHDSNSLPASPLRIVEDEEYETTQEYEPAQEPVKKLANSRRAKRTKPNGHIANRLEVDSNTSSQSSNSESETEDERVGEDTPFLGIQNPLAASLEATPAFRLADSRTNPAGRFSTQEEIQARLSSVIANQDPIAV

Consider `C=C(/C(=C/C[C@@H](OC(C)=O)c1ccccc1OCCO)c1cc(C(=O)OC)ccc1OC)C(C)C`, for which the composite z-score in [1] was -0.101; in [2] it was 0.179; in assay [3], -0.049; in assay [4], 0.643; in [5] it was 0.632; in assay [6], 0.685. Besides, the composite z-score is 0.5 in assay [7]; -0.145 in [9]; -0.312 in assay [10]; 0.551 in assay [11]; 0.231 in assay [15]; -0.119 in [17]. In addition, the composite z-score in [18] is 0.235; in [19], -0.163; in [20], 0.198. Also, the z-score in [8] is 0.178 (inactive); in assay [12], 0.343 (inactive); in [13] it was -0.377 (inactive); in assay [14], -0.729 (inactive); in assay [16], 0.505 (inactive).
For `C=CCN1C(=O)[C@]2(O[C@H](CCn3cc([C@H](O)c4ccccc4)nn3)[C@@H]([Si](C)(C)c3ccc(OC)cc3)[C@@H]2C)c2cc(N3C(=O)c4cccc5cccc3c45)ccc21`, the composite z-score in [1] was -0.144; in [2], -0.111; in assay [3], -0.085; in assay [4], 0.73; in [5], -0.0893; in assay [6], 1.07. Moreover, the composite z-score in assay [7] is 0.76; in assay [9] it was -0.516; in assay [10], -0.256; in assay [11], 0.755; in [15], 0.6; in [17], -0.217. The composite z-score in assay [18] is 0.624; in assay [19], 0.232; in [20], -0.28. Further, the z-score in [8] is -1.84 (inactive); in [12] it was -0.055 (inactive); in assay [13] it was 1.06 (inactive); in assay [14], 1.21 (inactive); in assay [16] it was 0.374 (inactive).
For the compound `COC(=O)[C@@]1(Cc2ccc(OC)cc2)[C@H]2c3cc(C(=O)N4CCCC4)n(CCc4ccc(OC)c(Br)c4)c3C[C@H]2CN1C(=O)c1ccccc1`, the composite z-score in assay [1] was 1.02; in assay [2], -0.116; in assay [3], 0.159; in assay [4], 0.929; in assay [5] it was 1.04; in assay [6] it was 2.17. The composite z-score was 1.44 in assay [7]; 0.546 in assay [9]; 0.21 in assay [10]; -1.11 in [11]; 3.27 in [15]; 0.153 in [17]. Besides, the composite z-score was -0.802 in assay [18], -0.0445 in assay [19] and -0.0357 in [20]. Also, the z-score in [8] was 1.25 (inactive); in [12] it was 0.0024 (inactive); in assay [13], 0.111 (inactive); in assay [14], -0.751 (inactive); in assay [16] it was 0.615 (inactive).
On to `COc1ccc([Si](C)(C)[C@H]2[C@H](CCO)O[C@@]3(C(=O)N(Cc4ccc(N5CCOC5=O)cc4)c4ccccc43)[C@@H]2C)cc1`, for which the composite z-score is 0.173 in assay [1]; 0.306 in assay [2]; -0.137 in assay [3]; 0.034 in assay [4]; -0.0425 in assay [5]; 1.11 in [6]. Also, the composite z-score was 0.664 in assay [7]; -0.083 in assay [9]; -0.0994 in assay [10]; 1.06 in assay [11]; 1.27 in assay [15]; -0.139 in assay [17]. The composite z-score in assay [18] was 0.0178; in assay [19], 0.287; in assay [20] it was -0.315. In addition, the z-score in assay [8] was -4.39 (inactive); in assay [12], 3.62 (inactive); in assay [13], 0.623 (inactive); in [14], 35.9 (active); in assay [16], 0.816 (inactive).
As for `CCCC[C@H]1OB(O)C[C@H]2C1=C(C)C[C@H]1C(=O)C=CC(=O)[C@H]12`, the composite z-score is -0.567 in assay [1]; -0.0474 in assay [2]; -0.0887 in assay [3]; 0.309 in [4]; 0.425 in [5]; 0.532 in assay [6]. Besides, the composite z-score was 0.698 in [7]; 0.189 in assay [9]; 0.176 in assay [10]; 1.24 in [11]; 1.01 in [15]; -0.0916 in assay [17]. In addition, the values for the composite z-score in [18], in assay [19] and in assay [20] were 0.782, 1.04 and -0.071, respectively. Also, the z-score was 0.358 (inactive) in assay [8]; 0.111 (inactive) in [12]; -15.4 (active) in assay [13]; -0.0407 (inactive) in assay [14]; -0.0396 (inactive) in assay [16].
